Results as given in publication PMC5540273 (PLoS ONE, 2017).

Assays:
Settings in all cases: concentration: 1 μM, replicates: in singlicate; n = 1
[1] = test system: STK16
[2] = test system: STK33
[3] = test system: STK35
[4] = test system: STK36
[5] = test system: STK39
[6] = test system: SYK
[7] = test system: SgK110
[8] = test system: T1, TAK1
T1 construct: gene MAP3K7

[9] = test system: TAOK1
[10] = test system: TAOK2
[11] = test system: TAOK3
[12] = test system: TBK1
[13] = test system: TEC
[14] = test system: TESK1
[15] = test system: TGFBR1
[16] = test system: TGFBR2
[17] = test system: TIE1
[18] = test system: T2, TIE2
T2 construct: gene TEK

[19] = test system: TLK1
[20] = test system: TLK2
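Note: KINOMEscan kinase panel screen.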

| Structure (SMILES) | %Inh [1] [%] | %Inh [2] [%] | %Inh [3] [%] | %Inh [4] [%] | %Inh [5] [%] | %Inh [6] [%] | %Inh [7] [%] | %Inh [8] [%] | %Inh [9] [%] | %Inh [10] [%] | %Inh [11] [%] | %Inh [12] [%] | %Inh [13] [%] | %Inh [14] [%] | %Inh [15] [%] | %Inh [16] [%] | %Inh [17] [%] | %Inh [18] [%] | %Inh [19] [%] | %Inh [20] [%] |
| --- | --- | --- | --- | --- | --- | --- | --- | --- | --- | --- | --- | --- | --- | --- | --- | --- | --- | --- | --- | --- |
| COc1ccccc1-c1ccc2c(NC(=O)C3CC3)n[nH]c2n1 [SB-711239] | 28 | 20 | 0 | 6 | 18 | 20 | 14 | 0 | 0 | 0 | 0 | 26 | 0 | 8 | 14 | 1 | 6 | 11 | 0 | 2 |
| Cc1csc(-c2nc(Nc3ccncc3)c3ccccc3n2)n1 [GW869640] | 17 | 18 | 0 | 0 | 0 | 2 | 8 | 25 | 36 | 16 | 29 | 37 | 9 | 13 |  | 88 | 36 | 21 | 0 | 1 |
| CN1C(=O)C(Nc2ccc(Cl)c(C(=O)O)c2)=C(c2ccc(Cl)cc2)C1=O [SB-404290] | 0 | 0 | 4 | 0 | 0 | 28 | 0 | 0 | 11 | 5 | 19 | 27 | 0 | 0 | 0 | 0 | 0 | 14 | 0 | 0 |
| Cc1ccc(NC(=O)Nc2cccc(Cl)c2)cc1-c1ccc(C(=O)Nc2ccncc2)cc1 [GSK1398468] | 9 | 0 | 0 | 1 | 0 | 3 | 0 | 0 | 0 | 0 | 0 | 5 | 13 | 18 | 30 | 0 | 0 | 0 | 0 | 12 |
| O=C(Nc1n[nH]c2nc(-c3nccs3)c(Br)cc12)C1CC1 [SB-742251] | 61 | 0 | 0 | 1 | 21 | 0 | 4 | 0 | 0 | 0 | 0 | 0 | 14 | 36 | 15 | 0 | 0 | 8 | 0 | 0 |
| COc1cc2nccc(Nc3ccc(NC(=O)c4ccc(C)cc4)c(O)c3)c2cc1OC.Cl [GW440132] | 0 | 7 | 0 | 0 | 0 | 38 | 0 | 0 | 0 | 0 | 0 | 0 | 3 | 25 | 0 | 0 | 6 | 0 | 0 | 0 |
| Cc1cccc(-c2nc(Nc3ccc4[nH]ncc4c3)c3ccccc3n2)n1 [GW857175] | 17 | 0 | 0 | 15 | 14 | 5 | 0 | 0 | 33 | 9 | 19 | 35 | 3 | 5 |  | 0 | 17 | 49 | 23 | 0 |
| COc1cc2ncnc(Nc3ccc4nc(-c5ccccc5)[nH]c4c3)c2cc1OC.Cl [GW282450] | 19 | 0 | 0 | 0 | 0 | 43 | 0 | 23 | 0 | 0 | 0 | 12 | 0 | 20 | 0 | 0 | 1 | 0 | 0 | 0 |
| Cc1cccc(-c2cc(Nc3ccncc3)c3ccccc3n2)n1 [GSK223675] | 19 | 0 | 0 | 0 | 0 | 2 | 0 | 0 | 0 | 0 | 0 | 28 | 0 | 63 |  | 0 | 0 | 0 | 21 | 0 |
